Test results published in PMC11006913.
Substitutions are numbered along the chain they refer to.

Key:
Assay in all cases: PBM; 200 nM protein, PBS
Conditions in all cases: dsDNA, one strand shown
ALX4 [1] = target: ALX4 (Homo sapiens, UniProt Q9H161 200-286)
HOXC10 [2] = target: HOXC10 (Homo sapiens, UniProt Q9NYD6 254-340)
HOXC10 [3] = target: HOXC10 (Homo sapiens, UniProt Q9NYD6 254-340, K271E)
VAX1 [4] = target: VAX1 (Homo sapiens, UniProt Q5SQQ9 86-172)
VAX1 [5] = target: VAX1 (Homo sapiens, UniProt Q5SQQ9 86-172, T142I)
Sequence of VAX1 (Homo sapiens, UniProt Q5SQQ9 86-172, T142I) (Q5SQQ9 86-172 T142I): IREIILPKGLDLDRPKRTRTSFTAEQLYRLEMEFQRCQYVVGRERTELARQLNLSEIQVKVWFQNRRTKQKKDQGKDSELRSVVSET

VAX1 [6] = target: VAX1 (Homo sapiens, UniProt Q5SQQ9 86-172, K157R)
Sequence of VAX1 (Homo sapiens, UniProt Q5SQQ9 86-172, K157R) (Q5SQQ9 86-172 K157R): as the sequence (Q5SQQ9 86-172 T142I) above, with I57T, K72R counted along it

ALX3 [7] = target: ALX3 (Homo sapiens, UniProt O95076 139-225, N203S)
Sequence of ALX3 (Homo sapiens, UniProt O95076 139-225, N203S) (O95076 139-225 N203S): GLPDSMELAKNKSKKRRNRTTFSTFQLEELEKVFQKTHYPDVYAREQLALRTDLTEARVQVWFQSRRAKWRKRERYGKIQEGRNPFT

PRRX1 [8] = target: PRRX1 (Homo sapiens, UniProt P54821 80-166, F113S)
Sequence of PRRX1 (Homo sapiens, UniProt P54821 80-166, F113S) (P54821 80-166 F113S): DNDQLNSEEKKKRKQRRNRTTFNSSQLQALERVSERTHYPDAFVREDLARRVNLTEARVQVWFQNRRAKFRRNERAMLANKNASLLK

ALX4 [9] = target: ALX4 (Homo sapiens, UniProt Q9H161 200-286, Q225E)
Sequence of ALX4 (Homo sapiens, UniProt Q9H161 200-286, Q225E) (Q9H161 200-286 Q225E): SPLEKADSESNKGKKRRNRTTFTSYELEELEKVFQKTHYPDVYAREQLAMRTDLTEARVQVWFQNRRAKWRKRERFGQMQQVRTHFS

PRRX1 [10] = target: PRRX1 (Homo sapiens, UniProt P54821 80-166)
Sequence of PRRX1 (Homo sapiens, UniProt P54821 80-166) (P54821 80-166): as the sequence (P54821 80-166 F113S) above, with S34F counted along it

PAX4 [11] = target: T1, PAX4 (Homo sapiens, UniProt O43316 9-242, R200K)
T1 sequence: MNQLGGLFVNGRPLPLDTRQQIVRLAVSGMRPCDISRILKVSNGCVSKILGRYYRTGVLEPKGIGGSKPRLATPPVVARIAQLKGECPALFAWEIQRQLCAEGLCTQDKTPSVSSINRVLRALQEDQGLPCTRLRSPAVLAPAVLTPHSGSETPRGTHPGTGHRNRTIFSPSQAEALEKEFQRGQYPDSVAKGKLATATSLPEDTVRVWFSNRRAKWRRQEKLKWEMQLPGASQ

PAX4 [12] = target: T2, PAX4 (Homo sapiens, UniProt O43316 9-242)
T2 sequence: T1 sequence with K192R

NKX2-6 [13] = target: T3, NKX2-6 (Homo sapiens, UniProt A6NCS4 118-204)
T3 sequence: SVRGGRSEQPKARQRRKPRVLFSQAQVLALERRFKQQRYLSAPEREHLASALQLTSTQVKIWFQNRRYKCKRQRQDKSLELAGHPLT

PAX4 [14] = target: T4, PAX4 (Homo sapiens, UniProt O43316 9-242, R200Q)
T4 sequence: T1 sequence with K192Q

PAX4 [15] = target: T5, PAX4 (Homo sapiens, UniProt O43316 9-242, F177V)
T5 sequence: T1 sequence with F169V, K192R

PAX4 [16] = target: T6, PAX4 (Homo sapiens, UniProt O43316 9-242, F177Y)
T6 sequence: T1 sequence with F169Y, K192R

NKX2-6 [17] = target: T7, NKX2-6 (Homo sapiens, UniProt A6NCS4 118-204, F151L)
T7 sequence: T3 sequence with F34L

PAX4 [18] = target: T8, PAX4 (Homo sapiens, UniProt O43316 9-242, R227W)
T8 sequence: T1 sequence with K192R, R219W

ALX1 [19] = target: ALX1 (Homo sapiens, UniProt Q15699 118-204, L144V)
Sequence of ALX1 (Homo sapiens, UniProt Q15699 118-204, L144V) (Q15699 118-204 L144V): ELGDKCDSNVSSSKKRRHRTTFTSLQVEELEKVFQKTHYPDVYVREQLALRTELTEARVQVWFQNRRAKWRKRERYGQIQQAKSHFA

ALX3 [20] = target: ALX3 (Homo sapiens, UniProt O95076 139-225, N203Q)
Sequence of ALX3 (Homo sapiens, UniProt O95076 139-225, N203Q) (O95076 139-225 N203Q): as the sequence (O95076 139-225 N203S) above, with S65Q counted along it

ALX1 [21] = target: ALX1 (Homo sapiens, UniProt Q15699 118-204, L144R)
Sequence of ALX1 (Homo sapiens, UniProt Q15699 118-204, L144R) (Q15699 118-204 L144R): as the sequence (Q15699 118-204 L144V) above, with V27R counted along it

ALX3 [22] = target: ALX3 (Homo sapiens, UniProt O95076 139-225)
Sequence of ALX3 (Homo sapiens, UniProt O95076 139-225) (O95076 139-225): as the sequence (O95076 139-225 N203S) above, with S65N counted along it

ALX3 [23] = target: ALX3 (Homo sapiens, UniProt O95076 139-225, L168Q)
Sequence of ALX3 (Homo sapiens, UniProt O95076 139-225, L168Q) (O95076 139-225 L168Q): as the sequence (O95076 139-225 N203S) above, with L30Q, S65N counted along it

ALX3 [24] = target: ALX3 (Homo sapiens, UniProt O95076 139-225, L168V)
Sequence of ALX3 (Homo sapiens, UniProt O95076 139-225, L168V) (O95076 139-225 L168V): as the sequence (O95076 139-225 N203S) above, with L30V, S65N counted along it

HOXA4 = HOXA4 (Homo sapiens, UniProt Q00056 201-287, W262F)
Sequence of HOXA4 (Q00056 201-287 W262F): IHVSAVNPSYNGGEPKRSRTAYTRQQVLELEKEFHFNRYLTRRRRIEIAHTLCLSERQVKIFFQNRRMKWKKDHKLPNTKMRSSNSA

MSX2 [25] = target: MSX2 (Homo sapiens, UniProt P35548 130-214, R199I)
Sequence of MSX2 (Homo sapiens, UniProt P35548 130-214, R199I) (P35548 130-214 R199I): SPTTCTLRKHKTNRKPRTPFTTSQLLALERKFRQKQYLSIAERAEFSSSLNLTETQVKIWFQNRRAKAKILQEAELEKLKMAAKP

MSX2 [26] = target: MSX2 (Homo sapiens, UniProt P35548 130-214)
Sequence of MSX2 (Homo sapiens, UniProt P35548 130-214) (P35548 130-214): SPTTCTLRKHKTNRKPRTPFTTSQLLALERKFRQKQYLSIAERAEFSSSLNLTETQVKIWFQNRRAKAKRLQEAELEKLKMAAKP

MSX2 [27] = target: MSX2 (Homo sapiens, UniProt P35548 130-214, F161Y)
Sequence of MSX2 (Homo sapiens, UniProt P35548 130-214, F161Y) (P35548 130-214 F161Y): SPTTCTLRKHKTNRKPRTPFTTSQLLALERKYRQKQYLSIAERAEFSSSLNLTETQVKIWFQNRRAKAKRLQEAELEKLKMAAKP

CRX = CRX (Homo sapiens, UniProt O43186 26-111, R41L)
Sequence of CRX (O43186 26-111 R41L): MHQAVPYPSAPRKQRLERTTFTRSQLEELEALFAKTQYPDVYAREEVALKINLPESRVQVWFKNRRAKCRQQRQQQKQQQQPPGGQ

Sequence of ALX4 (Homo sapiens, UniProt Q9H161 200-286) (Q9H161 200-286): as the sequence (Q9H161 200-286 Q225E) above, with E26Q counted along it
Sequence of HOXC10 (Homo sapiens, UniProt Q9NYD6 254-340) (Q9NYD6 254-340): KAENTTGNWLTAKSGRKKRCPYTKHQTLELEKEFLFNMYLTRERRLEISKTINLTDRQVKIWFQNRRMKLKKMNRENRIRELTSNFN
Sequence of HOXC10 (Homo sapiens, UniProt Q9NYD6 254-340, K271E) (Q9NYD6 254-340 K271E): as the sequence (Q9NYD6 254-340) above, with K18E counted along it
Sequence of VAX1 (Homo sapiens, UniProt Q5SQQ9 86-172) (Q5SQQ9 86-172): as the sequence (Q5SQQ9 86-172 T142I) above, with I57T counted along it

Sequence: TAACGAAA
- binding signal (ALX4 [1]): 10.6 upbm affinity estimate (log intensity, higher = more binding, comparable within an allelic series)

Sequence: CCGGGGAA
- binding signal (HOXC10 [2]): 9.93 upbm affinity estimate (log intensity, higher = more binding, comparable within an allelic series)
- binding signal (HOXC10 [3]): 9.99 upbm affinity estimate (log intensity, higher = more binding, comparable within an allelic series)
- binding signal (VAX1 [4]): 7.17 upbm affinity estimate (log intensity, higher = more binding, comparable within an allelic series)
- binding signal (VAX1 [5]): 7.19 upbm affinity estimate (log intensity, higher = more binding, comparable within an allelic series)
- binding signal (VAX1 [6]): 7.27 upbm affinity estimate (log intensity, higher = more binding, comparable within an allelic series)

Sequence: AATCTCCA
- binding signal (ALX4 [1]): 9.73 upbm affinity estimate (log intensity, higher = more binding, comparable within an allelic series)

Sequence: CCACTAAC
- binding signal (ALX4 [1]): 10 upbm affinity estimate (log intensity, higher = more binding, comparable within an allelic series)

Sequence: AATGGCCT
- binding signal (ALX4 [1]): 10.3 upbm affinity estimate (log intensity, higher = more binding, comparable within an allelic series)

Sequence: TTAAATAA
- binding signal (HOXC10 [2]): 11.4 upbm affinity estimate (log intensity, higher = more binding, comparable within an allelic series)
- binding signal (HOXC10 [3]): 11.1 upbm affinity estimate (log intensity, higher = more binding, comparable within an allelic series)
- binding signal (ALX3 [7]): 8.72 upbm affinity estimate (log intensity, higher = more binding, comparable within an allelic series)

Sequence: CCGAACTC
- binding signal (HOXC10 [2]): 9.95 upbm affinity estimate (log intensity, higher = more binding, comparable within an allelic series)
- binding signal (HOXC10 [3]): 10 upbm affinity estimate (log intensity, higher = more binding, comparable within an allelic series)

Sequence: AATGCTAT
- binding signal (HOXC10 [2]): 11 upbm affinity estimate (log intensity, higher = more binding, comparable within an allelic series)
- binding signal (HOXC10 [3]): 10.9 upbm affinity estimate (log intensity, higher = more binding, comparable within an allelic series)

Sequence: CATTACCG
- binding signal (ALX4 [1]): 11.2 upbm affinity estimate (log intensity, higher = more binding, comparable within an allelic series)

Sequence: AAGTTTAC
- binding signal (ALX4 [1]): 9.93 upbm affinity estimate (log intensity, higher = more binding, comparable within an allelic series)

Sequence: GAGCACCC
- binding signal (ALX4 [1]): 7.99 upbm affinity estimate (log intensity, higher = more binding, comparable within an allelic series)
- binding signal (PRRX1 [8]): 9.2 upbm affinity estimate (log intensity, higher = more binding, comparable within an allelic series)
- binding signal (ALX4 [9]): 8.37 upbm affinity estimate (log intensity, higher = more binding, comparable within an allelic series)
- binding signal (PRRX1 [10]): 9.01 upbm affinity estimate (log intensity, higher = more binding, comparable within an allelic series)

Sequence: CGAAGGCC
- binding signal (ALX4 [1]): 8.29 upbm affinity estimate (log intensity, higher = more binding, comparable within an allelic series)
- binding signal (PAX4 [11]): 9.2 upbm affinity estimate (log intensity, higher = more binding, comparable within an allelic series)
- binding signal (PAX4 [12]): 9.31 upbm affinity estimate (log intensity, higher = more binding, comparable within an allelic series)
- binding signal (ALX4 [9]): 8.19 upbm affinity estimate (log intensity, higher = more binding, comparable within an allelic series)
- binding signal (NKX2-6 [13]): 9.35 upbm affinity estimate (log intensity, higher = more binding, comparable within an allelic series)
- binding signal (PAX4 [14]): 9.3 upbm affinity estimate (log intensity, higher = more binding, comparable within an allelic series)
- binding signal (PAX4 [15]): 9.19 upbm affinity estimate (log intensity, higher = more binding, comparable within an allelic series)
- binding signal (PAX4 [16]): 9.09 upbm affinity estimate (log intensity, higher = more binding, comparable within an allelic series)
- binding signal (NKX2-6 [17]): 9.28 upbm affinity estimate (log intensity, higher = more binding, comparable within an allelic series)
- binding signal (PAX4 [18]): 9.29 upbm affinity estimate (log intensity, higher = more binding, comparable within an allelic series)

Sequence: AAATTAAC
- binding signal (ALX4 [1]): 13.5 upbm affinity estimate (log intensity, higher = more binding, comparable within an allelic series)
- binding signal (PAX4 [11]): 11.6 upbm affinity estimate (log intensity, higher = more binding, comparable within an allelic series)
- binding signal (PAX4 [12]): 12.2 upbm affinity estimate (log intensity, higher = more binding, comparable within an allelic series)
- binding signal (ALX4 [9]): 12.7 upbm affinity estimate (log intensity, higher = more binding, comparable within an allelic series)
- binding signal (ALX1 [19]): 11.4 upbm affinity estimate (log intensity, higher = more binding, comparable within an allelic series)
- binding signal (ALX3 [20]): 8.36 upbm affinity estimate (log intensity, higher = more binding, comparable within an allelic series)
- binding signal (PAX4 [14]): 11.9 upbm affinity estimate (log intensity, higher = more binding, comparable within an allelic series)
- binding signal (ALX1 [21]): 11.1 upbm affinity estimate (log intensity, higher = more binding, comparable within an allelic series)
- binding signal (PAX4 [15]): 10.5 upbm affinity estimate (log intensity, higher = more binding, comparable within an allelic series)
- binding signal (ALX3 [22]): 12.2 upbm affinity estimate (log intensity, higher = more binding, comparable within an allelic series)
- binding signal (PAX4 [16]): 10.9 upbm affinity estimate (log intensity, higher = more binding, comparable within an allelic series)
- binding signal (ALX3 [23]): 10.3 upbm affinity estimate (log intensity, higher = more binding, comparable within an allelic series)
- binding signal (ALX3 [24]): 9.64 upbm affinity estimate (log intensity, higher = more binding, comparable within an allelic series)
- binding signal (PAX4 [18]): 10.9 upbm affinity estimate (log intensity, higher = more binding, comparable within an allelic series)
- binding signal (ALX3 [7]): 8.57 upbm affinity estimate (log intensity, higher = more binding, comparable within an allelic series)

Sequence: CATTAACA
- binding signal (HOXC10 [2]): 11.8 upbm affinity estimate (log intensity, higher = more binding, comparable within an allelic series)
- binding signal (HOXC10 [3]): 11.6 upbm affinity estimate (log intensity, higher = more binding, comparable within an allelic series)
- binding signal (HOXA4): 11.5 upbm affinity estimate (log intensity, higher = more binding, comparable within an allelic series)

Sequence: TGATGGCA
- binding signal (HOXC10 [2]): 10.7 upbm affinity estimate (log intensity, higher = more binding, comparable within an allelic series)
- binding signal (VAX1 [4]): 9.08 upbm affinity estimate (log intensity, higher = more binding, comparable within an allelic series)
- binding signal (VAX1 [5]): 8.72 upbm affinity estimate (log intensity, higher = more binding, comparable within an allelic series)

Sequence: AGGGCACC
- binding signal (ALX4 [1]): 7.93 upbm affinity estimate (log intensity, higher = more binding, comparable within an allelic series)
- binding signal (PRRX1 [8]): 9.03 upbm affinity estimate (log intensity, higher = more binding, comparable within an allelic series)
- binding signal (ALX4 [9]): 8.09 upbm affinity estimate (log intensity, higher = more binding, comparable within an allelic series)
- binding signal (MSX2 [25]): 9.47 upbm affinity estimate (log intensity, higher = more binding, comparable within an allelic series)
- binding signal (MSX2 [26]): 9.48 upbm affinity estimate (log intensity, higher = more binding, comparable within an allelic series)
- binding signal (MSX2 [27]): 9.58 upbm affinity estimate (log intensity, higher = more binding, comparable within an allelic series)
- binding signal (PRRX1 [10]): 9.28 upbm affinity estimate (log intensity, higher = more binding, comparable within an allelic series)

Sequence: ATATTTAG
- binding signal (ALX4 [1]): 10.9 upbm affinity estimate (log intensity, higher = more binding, comparable within an allelic series)

Sequence: ATAACAAG
- binding signal (ALX4 [1]): 10.9 upbm affinity estimate (log intensity, higher = more binding, comparable within an allelic series)

Sequence: ACATTACC
- binding signal (ALX4 [1]): 10.7 upbm affinity estimate (log intensity, higher = more binding, comparable within an allelic series)

Sequence: ATATAGTC
- binding signal (ALX4 [1]): 8.99 upbm affinity estimate (log intensity, higher = more binding, comparable within an allelic series)

Sequence: TATTAAGA
- binding signal (HOXC10 [2]): 11.2 upbm affinity estimate (log intensity, higher = more binding, comparable within an allelic series)
- binding signal (HOXC10 [3]): 10.9 upbm affinity estimate (log intensity, higher = more binding, comparable within an allelic series)
- binding signal (CRX): 10.6 upbm affinity estimate (log intensity, higher = more binding, comparable within an allelic series)

Sequence: ATGTCTTA
- binding signal (ALX4 [1]): 9.38 upbm affinity estimate (log intensity, higher = more binding, comparable within an allelic series)

Sequence: ATCTAAAC
- binding signal (ALX4 [1]): 9.7 upbm affinity estimate (log intensity, higher = more binding, comparable within an allelic series)

Sequence: CAACATTA
- binding signal (ALX4 [1]): 10.5 upbm affinity estimate (log intensity, higher = more binding, comparable within an allelic series)

Sequence: TACTTAGA
- binding signal (HOXC10 [2]): 10.8 upbm affinity estimate (log intensity, higher = more binding, comparable within an allelic series)
- binding signal (MSX2 [26]): 11.1 upbm affinity estimate (log intensity, higher = more binding, comparable within an allelic series)
- binding signal (MSX2 [27]): 10.9 upbm affinity estimate (log intensity, higher = more binding, comparable within an allelic series)

Sequence: TAAGTCGA
- binding signal (ALX4 [1]): 10 upbm affinity estimate (log intensity, higher = more binding, comparable within an allelic series)

Sequence: CCCATAAC
- binding signal (ALX4 [1]): 9.61 upbm affinity estimate (log intensity, higher = more binding, comparable within an allelic series)
